Source: PubChem BioAssay (NCI)
This is part of a sample that, as a whole, favours compounds with a hit. Of some 79,000 tested, about 15% had one in any assay. Cut-off read from the data, not from the text of the source: active = growth inhibition above about 70%; inactive = the rest.

How the values were obtained:
[1] = NCI Yeast Anticancer Drug Screen. Data for the rad50 strain (AID 155);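 note: 0% = growth of vehicle-only cultures of the same strain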; details: S. cerevisiae rad50 strain growth inhibition; at 50.0 µM; hits give high values
Method in brief: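 Vehicle-treated cultures provide the reference for the growth inhibition reported for compound-exposed, repair-deficient yeast.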

[2] = NCI Yeast Anticancer Drug Screen. Data for the mec2-1 strain (AID 157); details: S. cerevisiae mec2-1 strain, at 50.0 µM, hits give high values
Method in brief: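 Strain: mec2-1 (DNA repair/cell cycle alteration). Compound exposure, then growth measured; inhibition expressed relative to vehicle.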

[3] = NCI Yeast Anticancer Drug Screen. Data for the mlh1 rad18 strain (AID 175); details: S. cerevisiae mlh1 rad18 strain growth inhibition; at 50.0 µM; hits give high values
Method in brief: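 Read-out is yeast growth inhibition, calculated against vehicle-only controls. The compound was applied to a strain engineered with DNA damage repair alterations.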

Measured: growth inhibition

Nc1ccc(Nc2nc3ccccc3s2)c(O)c1
inactive: [1] 22.6% | [2] 2.15% | [3] 24.6%

Cc1cc(C)cc(NC(=O)c2ccccc2N)c1
inactive: [1] -5.15% | [2] -27.9% | [3] -4.6%

ClCCOC(OCCCl)OCCCl
inactive: [1] -7.4% | [2] -28.3% | [3] 4.85%

Cc1n[nH]c(=O)n(/N=C\c2c[nH]c3ccccc23)c1=O
inactive: [1] 0.2% | [2] -4.55% | [3] -1.55%

CCOC(=O)c1nc2cc(C)c(C)cc2[nH]c1=O
inactive: [1] 5.45% | [2] -5.4% | [3] -1.85%

O=C1OC(=O)C2C1OC1C(=O)OC(=O)C12 (stereo not drawn)
inactive: [1] -35.6% | [2] -33.1% | [3] -28.1%

COc1ccc(C2NC(=O)c3ccccc3N2)c(OC)c1OC (stereo not drawn)
inactive: [1] -8.55% | [2] -20.5% | [3] -16.4%

CC1=NOC(=O)C1C(C)(C)C1C(=O)ON=C1C (stereo not drawn)
inactive: [1] 8.25% | [2] -0.7% | [3] -18.4%

O=C(O)/C=C/C(=O)Nc1cc(Cl)ccc1Cl
inactive: [1] 9.6% | [2] 12.1% | [3] 24.6%

CC1=NN(c2ccccc2)C(=O)/C1=C\c1ccc(N(CCC#N)CCC#N)cc1
inactive: [1] 6.85% | [2] -4.95% | [3] 21.9%

c1ccc2c(c1)OCCOCCOc1ccccc1OCCOCCO2
inactive: [1] 3.15% | [2] 10.8% | [3] 15.1%

CC1(C)OC(=O)C(=Cc2c(Cl)cccc2Cl)C(=O)O1
inactive: [1] 0.05% | [2] 7.85% | [3] -7.3%

O=C(O)C1(c2ccc(Cl)cc2)CCCC1
inactive: [1] 12.1% | [2] 8.75% | [3] 60.6%

OC1CCC2CN3CCc4c([nH]c5ccccc45)C3CC2C1 (stereo not drawn)
inactive: [1] 23.6% | [2] -9.5% | [3] 27.8%

COC(=O)c1cc(NC(=O)CC(=O)c2cccc(N)c2)cc(C(=O)OC)c1
inactive: [1] -3.8% | [2] -12.8% | [3] 8.4%

COC(CN(C)CC(OC)OC)OC
inactive: [1] -8.75% | [2] -20.9% | [3] -11.8%

O=C(CC(CC(=O)c1ccccc1)c1ccco1)c1ccccc1
inactive: [1] 2.6% | [2] -17.2% | [3] -8.65%

C[Si](C)(CCl)N[Si](C)(C)CCl
inactive: [1] -23.6% | [2] -33.9% | [3] -6.1%

CCOc1ccc(NC(=S)NC2CCCCCCCCCCC2)cc1
inactive: [1] 15.7% | [2] 10.1% | [3] 32.9%

Clc1ccc(C(c2cccs2)N2CCNCC2)cc1 (stereo not drawn)
inactive: [1] 5.45% | [2] -2.75% | [3] 5.35%

N#[N+]c1c(O)cc(S(=O)(=O)O)c2ccccc12
inactive: [1] -21.6% | [2] -8.45% | [3] -10.4%

COc1cc(-c2cc(=O)c3c(O)cc(O)cc3o2)cc(OC)c1OC
inactive: [1] -8.15% | [2] -10.7% | [3] 40%

Cc1cc(CSC(=N)N)c(C)cc1CSC(=N)N
inactive: [1] -12.1% | [2] -39.6% | [3] -7.5%

Cc1c(Cl)cccc1NCN1C(=O)c2ccccc2C1=O
inactive: [1] 9.65% | [2] -6.6% | [3] 31.5%

S=C(S)NC1CCCCCCCCCCC1
inactive: [1] 45.8% | [2] 23.8% | [3] 39%

Nc1nc(N)nc(-c2ccccc2Cl)n1
inactive: [1] 3.65% | [2] -10.8% | [3] 32.2%

O=C(O)/C=C/C(=O)Nc1cc(Cl)c(Cl)cc1Cl
inactive: [1] -11.3% | [2] -3.25% | [3] -10.9%

CCOC(=O)CCc1ccc(O)c(O)c1
inactive: [1] 4.9% | [2] 1.85% | [3] 15.6%

O=C(CCCCCCCCCCBr)OCc1ccccc1
inactive: [1] -34.2% | [2] -40% | [3] 5.9%

CCOc1ccc(/C=C(/C#N)C(N)=O)cc1
inactive: [1] 9.7% | [2] -8.1% | [3] 9.05%

COc1ccc(-c2coc3ccc4ccccc4c3c2=O)cc1OC
inactive: [1] 16% | [2] -15.1% | [3] 7.25%
